{"source": "PubChem BioAssay (Tox21)", "note": "Records with an inconclusive call do not appear. The source made the active and inactive calls. Calls follow the shape of the dose curve; as a rule, active = well fitted inhibition curve with a large enough effect in the signal ratio in the repeat runs (not every such curve was filed as active); inconclusive = weak or mixed curves, or effect the other way; inactive = no such curve, though single readings can be large or run the other way; the % refers to the signal ratio.", "data": [{"molecular_target": "Vitamin D3 receptor (Homo sapiens) (UniProt P11473)", "sequence (P11473 whole entry, looked up)": "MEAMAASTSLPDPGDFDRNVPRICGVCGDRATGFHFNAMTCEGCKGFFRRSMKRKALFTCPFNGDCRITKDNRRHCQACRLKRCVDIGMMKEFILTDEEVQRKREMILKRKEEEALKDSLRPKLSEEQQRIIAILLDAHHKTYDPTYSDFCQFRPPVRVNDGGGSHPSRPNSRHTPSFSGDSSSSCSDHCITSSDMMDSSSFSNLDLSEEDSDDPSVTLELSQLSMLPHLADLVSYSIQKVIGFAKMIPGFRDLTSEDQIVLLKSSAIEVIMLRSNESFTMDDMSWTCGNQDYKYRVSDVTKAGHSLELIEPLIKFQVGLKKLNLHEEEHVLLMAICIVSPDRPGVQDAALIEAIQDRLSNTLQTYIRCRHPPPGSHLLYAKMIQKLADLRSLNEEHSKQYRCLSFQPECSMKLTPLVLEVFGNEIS", "assay": "qHTS assay to identify small molecule antagonists of the vitamin D receptor (VDR) signaling pathway (AID 743223)", "settings": "VDR-UAS-bla HEK293T, beta-lactamase FRET ratio, 16 h; series mostly up to 61 µM", "text": "U.S. Tox21 Program National Center for Advancing Translational Sciences [NCATS] NIH Chemical Genomics Center [NCGC] U.S. Environmental Protection Agency [EPA] National Institutes of Environmental Health Sciences [NIEHS] National Toxicology Program [NTP] U.S. Food and Drug Administration [FDA] Tox21 Assay Overview: The vitamin D receptor (VDR), a member of nuclear hormone receptor superfamily, plays a critical role in calcium homeostasis and bone metabolism. It is also involved in cell differentiation and growth, and thrombogenicity.\nTox21 Assay Protocol Summary: VDR-bla cells were dispensed at 2,000 cells/5 uL of assay medium per well into black wall/clear-bottom 1536-well plates using a Multidrop Combi (Thermo Fisher Scientific, Waltham, MA) dispenser. After the assay plates were incubated at a 37C and 5% CO2 for 4 h, 23 nL of compounds dissolved in DMSO, positive controls or DMSO only was transferred to the assay plate by a Pintool station (Kalypsys, San Diego, CA), followed by addition of 1 uL of 1alpha, 25-Dihydroxy Vitamin D3 (3 nM, final concentration in the wells) using a Bioraptr Flying Reagent Dispenser (FRD) workstation (Beckman Coulter, Indianapolis, IN). The plates were incubated at 37C and 5% CO2 for 16 h, and then 1 uL of LiveBLAzerTM B/G FRET substrate was added using a Bioraptr FRD. The plates were incubated at room temperature for 2 h and fluorescence intensity was measured by an Envision plate reader (PerkinElmer, Shelton, CT).", "values": [{"molecule": "CCC1(c2ccccc2)CCC(=O)NC1=O", "note": "(stereo not given)", "outcome": "inactive"}, {"molecule": "C#CC(C)(C)O", "outcome": "inactive"}, {"molecule": "N=C(N)[Se]", "outcome": "inactive"}, {"molecule": "CN(C)C1CCCCC1", "outcome": "inactive"}, {"molecule": "Nc1c(Cl)c(F)nc(OCC(=O)O)c1Cl", "outcome": "inactive"}, {"molecule": "CCNP(=S)(OC)O/C(C)=C/C(=O)OC(C)C", "note": "(stereo not given)", "outcome": "inactive"}, {"molecule": "O=C(Cl)c1ccccc1", "outcome": "inactive"}, {"molecule": "CS(=O)(=O)Cl", "outcome": "inactive"}, {"molecule": "COP(=O)(OC)O/C(C)=C/C(=O)N(C)C", "outcome": "inactive"}, {"molecule": "CCOC(=O)NC(C)(C)Cc1ccc(Cl)cc1", "outcome": "inactive"}, {"molecule": "CC(C)(C)C(=O)C(Cl)Cl", "outcome": "inactive"}, {"molecule": "O=C(Cl)C(Cl)(Cl)Cl", "outcome": "inactive"}, {"molecule": "CC(C)c1ccc(O)cc1", "outcome": "inactive"}, {"molecule": "CCCCS(=O)(=O)Cl", "outcome": "inactive"}, {"molecule": "COC(=O)c1ccccc1CS(=O)(=O)NC(=O)Nc1nc(OC)cc(OC)n1", "outcome": "inactive"}, {"molecule": "O=P(O)(O)c1ccccc1", "outcome": "inactive"}, {"molecule": "CC(Cc1ccccc1)NCCCCl", "note": "(stereo not given)", "outcome": "inactive"}, {"molecule": "O=C1C2CC=CCC2C(=O)N1SC(Cl)(Cl)Cl", "note": "(stereo not given)", "outcome": "inactive"}, {"molecule": "O=C(NC(O)C(Cl)(Cl)Cl)NC(O)C(Cl)(Cl)Cl", "note": "(stereo not given)", "outcome": "inactive"}, {"molecule": "ClC(Cl)(Cl)Cl", "outcome": "inactive"}, {"molecule": "CCC(CC)(CNC(=O)CCCO)c1cccc(OC)c1", "outcome": "inactive"}, {"molecule": "Cc1ccc2c(c1)C1CN(C)CCC1N2", "note": "(stereo not given)", "outcome": "inactive"}, {"molecule": "CCOC(=O)CCl", "outcome": "inactive"}, {"molecule": "CC(C)(O)C(Cl)(Cl)Cl", "outcome": "inactive"}, {"molecule": "CNC(=O)O/N=C(/CSC)C(C)(C)C", "outcome": "inactive"}, {"molecule": "CC(Cc1ccccc1)NCCn1cnc2c1c(=O)n(C)c(=O)n2C", "note": "(stereo not given)", "outcome": "inactive"}, {"molecule": "CC(C)N(Cc1ccccc1)C(=O)C(C)(C)C", "outcome": "inactive"}, {"molecule": "BrCC1CO1", "note": "(stereo not given)", "outcome": "inactive"}, {"molecule": "CCC1(c2cccc(O)c2)CCCCN(C)C1", "note": "(stereo not given)", "outcome": "inactive"}, {"molecule": "CCCC[N+](=O)[O-]", "outcome": "inactive"}, {"molecule": "N[C@@H]1C[C@H]1c1ccccc1", "outcome": "inactive"}, {"molecule": "CC(C)NCC(O)c1ccc([N+](=O)[O-])cc1", "note": "(stereo not given)", "outcome": "inactive"}, {"molecule": "CC[C@H](N)c1ccccc1", "outcome": "inactive"}, {"molecule": "O=S1(=O)OCCO1", "outcome": "inactive"}, {"molecule": "CCNc1nc(Cl)nc(NC(C)(C)C)n1", "outcome": "inactive"}, {"molecule": "C=CCc1cc(OC)c2c(c1)OCO2", "outcome": "inactive"}, {"molecule": "CN1COCN(Cc2cnc(Cl)s2)/C1=N\\[N+](=O)[O-]", "outcome": "inactive"}, {"molecule": "C=CC=O", "outcome": "inactive"}, {"molecule": "CCC1(c2ccccc2)C(=O)N(COC)C(=O)N(COC)C1=O", "outcome": "inactive"}, {"molecule": "CCC(=O)OC1(c2ccccc2)CCN(C)CC1", "outcome": "inactive"}]}]}
